In all, about 1,100 compounds went through this assay and about 210 (19%) were called active. How the calls were made is not given here. A selection follows. Entries with a potency or affinity are not part of this list.
Test: cell viability loss from selected hits – cytotoxicity control for SV40 T antigen inhibitor project, dose response (AID 2102);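 further: cells exposed to compounds for 72 hours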
Details: Host cell viability cytotoxicity counter-screen; series mostly up to 50 µM

Row | Compound | outcome
1 | COc1ccc(NC2CCCN(C(=O)CSc3ccccc3)C2)cc1 (stereo unspecified) | inactive
2 | CCOC(=O)C1=C(O)/C(=C\c2ccc(O)c(OCC)c2)N=C1C | inactive
3 | O=c1oc2ccccc2c2oc3cc(O)c(O)cc3c12 | inactive
4 | O=C1NC(=O)C(c2ccccc2[N+](=O)[O-])=C1Nc1ccc(O)c(Cl)c1 | inactive
5 | COc1cc(/C=N/NC(=O)C2=NNC(=O)C2C)ccc1O (stereo unspecified) | inactive
6 | O=C(c1nnsc1S(=O)c1ccc(Cl)cc1)N1CCOCC1 (stereo unspecified) | inactive
7 | CN(C)c1ccc(NC(=O)CN2CCN(CC(=O)Nc3ccc(F)cc3)CC2)cc1 | inactive
8 | CCOc1cc(/C=C2\NC(=S)N(c3c(C)n(C)n(-c4ccccc4)c3=O)C2=O)ccc1O | inactive
9 | O=S(=O)(NC1=NCCCCC1)c1ccc2sc(NS(=O)(=O)c3ccc4ccccc4c3)nc2c1 | inactive
10 | COc1cc(/C=C2\S/C(=N/S(=O)(=O)c3ccc(C)cc3)NC2=O)c([N+](=O)[O-])cc1OC | inactive
11 | O=S(=O)(Nc1ccc(O)cc1)c1cccc2cccnc12 | inactive
12 | O=C(c1ccco1)N1CCN(C(=S)Nc2ccc(F)c(Cl)c2)CC1 | inactive
13 | CN(C)c1ccc(NC(=O)c2ccc(N3CCOCC3)nc2)cc1 | inactive
14 | COc1cc(C(c2c(C)[nH][nH]c2=O)c2c(C)[nH][nH]c2=O)ccc1OC(=O)c1cccc([N+](=O)[O-])c1 | inactive
15 | CCOC(=O)C1(C)C=C(Nc2ccc(O)cc2)C(=O)N1c1ccc(O)cc1 (stereo unspecified) | inactive
16 | Cn1c(=O)oc2cc(S(=O)(=O)Nc3ccc(O)cc3)ccc21 | inactive
17 | CN(C)c1ccc(NC(=O)CSc2nnc(-c3ccco3)c(-c3ccco3)n2)cc1 | inactive
18 | N/C(=N\N=C\c1ccc(O)c(O)c1)c1nonc1N | inactive
19 | COc1cc(/C(C)=N/NC(=O)Cc2c(C)[nH][nH]c2=O)ccc1O | inactive
20 | CN=c1scc(C)n1/N=C/c1ccc(O)cc1 | inactive
21 | CC1=C(C(=O)c2ccccc2)C(c2ccc(O)cc2)NC(=S)N1 (stereo unspecified) | inactive
22 | Nc1nc2ccc(O)cc2s1 | inactive
23 | Cc1cc2c(n1-c1ccc(C(=O)O)cc1)CCCCC2 | inactive

Row | Compound | outcome
24 | O=C(c1cccc(-c2ccc(O)cc2)c1)N1CCOCC1 | inactive
25 | CC(=O)Nc1ccc(S(=O)(=O)Nc2nc3ccccc3nc2Nc2ccc(O)cc2)cc1 | inactive
26 | CCOc1cc(/C=N\NC(=O)CC(=O)NCCc2ccccc2)ccc1O | inactive
27 | Cc1cc(=O)[nH]c(N/N=C/c2c[nH]c3ccccc23)n1 | inactive
28 | CCn1cnc2cc(NCc3ccc(N(C)C)cc3)ccc21 | inactive
29 | C/C(=N\NC(=O)CSc1nc2ccccc2o1)c1ccc(O)cc1 | inactive
30 | Cc1cccc(N2NC(=O)/C(=C/c3ccc(-c4ccc(Cl)c(C(=O)O)c4)o3)C2=O)c1 | inactive
31 | C=CCn1c(SCC(=O)c2ccc(O)c(O)c2)nnc1-c1ccccc1OC | inactive
32 | COc1cc(/C=N/NC(=O)c2cc(C3CC3)[nH]n2)ccc1O | inactive
33 | COCCCNC(=S)N/N=C/c1ccc(O)cc1O | inactive
34 | Nc1c(O)cccc1C(=O)O | inactive
35 | NC(=O)N/N=C/c1c(Sc2nnnn2-c2ccccc2)nc2ccccn2c1=O | inactive
36 | COc1ccc2c(c1OC)C(=O)N(c1ccc(O)cc1)C2 | inactive
37 | O=C1CCCC2=C1Sc1ccccc1N2 | inactive
38 | CCSC1(SCC)N=C(N)C2(C#N)C(c3ccc(OC)c(OC)c3OC)C12C#N (stereo unspecified) | inactive
39 | COc1cc(/C=N/NC(=O)c2nc(C)cc(C)n2)ccc1O | inactive
40 | Cc1nonc1C(=O)N/N=C/c1ccc(O)c(O)c1 | inactive
41 | CC(=O)NCCc1c[nH]c2ccc(O)cc12 | inactive
42 | COc1ccccc1N1CSC2=C(C#N)C(c3ccc(SC)cc3)CC(=O)N2C1 (stereo unspecified) | inactive
43 | COc1cc(/C=N/NS(=O)(=O)c2ccc(Br)cc2)ccc1O | inactive
44 | CC(=O)c1ccc2c(c1)C1C=CCC1C(C(=O)O)N2 (stereo unspecified) | inactive
45 | Nc1cc(C(=O)O)c(N)c2c1C(=O)c1ccccc1C2=O | inactive
46 | C=CCSC1=NC(=O)/C(=C/c2cccs2)S1 | inactive

Row | Compound | outcome
47 | CCCC1=NN2C(=N)/C(=C\c3ccc(SCc4ccco4)o3)C(=O)N=C2S1 | inactive
48 | N=C1/C(=C\c2ccc(SCc3ccco3)o2)C(=O)N=C2SC=NN12 | inactive
49 | CN1CCC/C1=C/C=C1\SC(=S)NC1=O | inactive
50 | CSC1=NSC2=NC(=O)/C(=C\c3coc4ccccc4c3=O)C(=N)N12 | inactive
51 | CN(C)c1ccc(NC(=O)CN2CCC(N3CCCCC3)CC2)cc1 | inactive
52 | N#C/C(=C\c1coc2ccc(O)cc2c1=O)C(=O)Nc1nc2ccccc2s1 | inactive
53 | O=c1c2cc(O)c(O)cc2oc2cc(O)c(C3OC(CO)C(O)C(O)C3O)c(O)c12 (stereo unspecified) | inactive
54 | CCOc1cc(NC2CS(=O)(=O)CC2O)c(OCC)cc1NC(=O)c1ccccc1 (stereo unspecified) | inactive
55 | CC1(C)CC(=O)C(C=Nc2ccc(O)cc2)=C(O)C1 | inactive
56 | O=c1c2c3c(sc2n2c(=S)[nH]nc2n1-c1ccccc1)CCC3 | inactive
57 | COc1ccc(-n2c(=O)c3c4c(sc3n3c(=S)[nH]nc23)CCC4)cc1 | inactive
58 | COCCCn1c(=O)c2ccccc2n2c(=S)[nH]nc12 | inactive
59 | OCc1ccccc1SSc1ccccc1CO | inactive
60 | O=C(O)CCNc1ccc(NCCC(=O)O)c2c1C(=O)c1ccccc1C2=O | inactive
61 | Oc1ccc(-c2nc3ccccn3c2NCc2ccco2)cc1 | inactive
62 | Oc1ccc2ccccc2c1C=Nc1ccc(N2CCOCC2)cc1 | inactive
63 | Cc1ccc(-n2nnnc2C(Cl)(Cl)c2nnnn2-c2ccc(C)cc2)cc1 | inactive
64 | c1ccc(-c2ccc3c(c2)NCCN3)cc1 | inactive
65 | Oc1ccc(/C=N/NC(=S)Nc2cccnc2)cc1 | inactive
66 | CCCCC1(C)OC(=O)C(=Cc2ccc(-c3ccc(Cl)c(C(=O)O)c3)o2)C(=O)O1 (stereo unspecified) | inactive
67 | Nc1nc2ccc(S(=O)(=O)N3CCCCC3)cc2s1 | inactive
68 | O=C(O)c1ccccc1NS(=O)(=O)c1cccc(-n2sc3ccccc3c2=O)c1 | inactive
69 | O=c1c2ccccc2sn1-c1cc(S(=O)(=O)N2CCOCC2)ccc1N1CCCC1 | inactive

Row | Compound | outcome
70 | C[C@]12CC[C@@H]3c4cc(O)c(O)cc4CC[C@H]3[C@@H]1CC[C@@H]2O | inactive
71 | O=C(Nc1ccc(O)cc1)c1ccc(NC(=O)C2CCCO2)cc1 (stereo unspecified) | inactive
72 | COc1cc([N+](=O)[O-])ccc1NC(=O)Oc1ccc(NC(C)=O)cc1 | inactive
73 | O=C1CC(=O)N(Cc2ccco2)C(=O)N1 | inactive
74 | COc1ccc(NCC(O)Cn2cnc3c2c(=O)n(C)c(=O)n3C)cc1 (stereo unspecified) | inactive
75 | CCN(CC)c1ccc(NC(=O)COC(=O)c2ccc3ccccc3n2)cc1 | inactive
76 | COc1cc(/C=c2\sc3n(c2=O)CCCN=3)ccc1O | inactive
77 | Cc1nn(CC(=O)Nc2ccc(N(C)C)cc2)c(C)c1[N+](=O)[O-] | inactive
78 | Cc1cc(=O)oc2c(N)c(O)ccc12 | inactive
79 | Cc1cc(C)c2c(c1)NC(C(=O)O)C1CC=CC21 (stereo unspecified) | inactive
80 | CCOc1cc(/C=N/Nc2ncnc(Cl)c2N)ccc1O | inactive
81 | O=c1cc(-c2ccc(O)c(O)c2)oc2c(C3O[C@H](CO)[C@@H](O)[C@H](O)[C@H]3O)c(O)cc(O)c12 (stereo partly specified) | inactive
82 | O=c1cc(-c2ccc(O)c(O)c2)oc2cc(O)c(C3OC(CO)C(O)C(O)C3O)c(O)c12 (stereo unspecified) | inactive
83 | COc1cc(/C=N\NC(=O)CNC(=O)c2cccc([N+](=O)[O-])c2)ccc1O | inactive
84 | Nc1ccc(OCCCc2c(N)nc(N)nc2N)cc1 | inactive
85 | COc1ccccc1NC(=O)Oc1ccc(NC(=O)c2ccco2)cc1 | inactive
86 | Cc1cccc(/C=N/n2c(-c3ccncc3)n[nH]c2=S)c1 | inactive
87 | S=c1[nH]nc(-c2ccc(Cl)cc2)n1/N=C/C=C/c1ccco1 | inactive
88 | Oc1ccc(-c2cn3ccccc3n2)cc1O | inactive
89 | C1=Cc2ccccc2Nc2ccccc21 | inactive
90 | C[C@@H]1O[C@@H](OC2C(O)C(OCCc3ccc(O)c(O)c3)OC(CO)C2OC(=O)/C=C/c2ccc(O)c(O)c2)[C@H](O)[C@H](O)[C@H]1O (stereo partly specified) | inactive
91 | CCOc1cc(/C=C2\N=C3CCCCCN3C2=O)ccc1O | inactive
92 | Cc1nc(N)sc1N=Nc1c(C)n(C)n(-c2ccccc2)c1=O | inactive

Row | Compound | outcome
93 | O=Cc1sc(=O)n(Cc2cccc(C(=O)O)c2)c1Cl | inactive
94 | CN=c1scc(C)n1/N=C/c1ccc(O)cc1O | inactive
95 | CC(C)(C)OC(=O)N/N=C/c1ccc(N2CCOCC2)s1 | inactive
96 | O=C(CSc1nc2ccccc2c(=O)[nH]1)c1ccc(O)c(O)c1 | inactive
97 | O=C(O)c1cc(S(=O)(=O)O)cc(Nc2c3ccccc3nc3ccccc23)c1O | inactive
98 | CN(C)c1ccc(NC(=O)CSc2nnc(-c3cnccn3)n2C)cc1 | inactive
99 | O=C1Nc2ccccc2/C1=N\N=C\c1ccc(O)c(O)c1 | inactive
100 | C/C(CC(=O)Nc1ccc(N(C)C)cc1)=N\NC(=O)c1ccc(Cl)cc1Cl | inactive
101 | CN(C)c1ccc(Nc2cc(Cl)ncn2)cc1 | inactive
102 | O=C(N/N=C/c1ccc(O)c(O)c1)c1cccc(S(=O)(=O)N2CCCC2)c1 | inactive
103 | COc1ccc(/C=N\NC(=O)c2ccc(=O)[nH]n2)cc1O | inactive
104 | N=C1/C(=C/c2ccc(Br)o2)C(=O)N=C2SC(CC(=O)N3CCCC3)=NN12 | inactive
105 | CN1CN(C)c2cccc3cccc1c23 | inactive
106 | CCOc1ccc(S(=O)(=O)Nc2cc(Sc3ncn[nH]3)c3oc(=O)sc3c2)cc1 | inactive
107 | COc1ccc(C2=CC3=C(Br)C(=O)C(C)(OC(=O)c4ccc(Cl)nc4)C(=O)C3=CO2)cc1 (stereo unspecified) | inactive
108 | CCOc1ccccc1NC(=S)N1CCN(c2ccc(O)cc2)CC1 | inactive
109 | O=C(NC(=S)N1CCN(c2ccc(O)cc2)CC1)c1cccs1 | inactive
110 | COc1cc(/C=N/NC(=O)CNC(=O)c2ccco2)ccc1O | inactive
111 | O=C(COc1cccnc1[N+](=O)[O-])c1ccc(Cl)s1 | inactive

— PubChem BioAssay AID2102 (Southern Research Specialized Biocontainment Screening …, 2009)
